Measured values as given in ChEMBL document CHEMBL2218924, “A broad activity screen in support of a chemogenomic map for kinase signalling research and drug discovery” (Biochem J, 2013).

Key:
[1] = molecular target: T1, Dual specificity mitogen-activated protein kinase kinase 6 (Homo sapiens) (UniProt P52564); details: at 1 µM
T1 sequence (whole entry): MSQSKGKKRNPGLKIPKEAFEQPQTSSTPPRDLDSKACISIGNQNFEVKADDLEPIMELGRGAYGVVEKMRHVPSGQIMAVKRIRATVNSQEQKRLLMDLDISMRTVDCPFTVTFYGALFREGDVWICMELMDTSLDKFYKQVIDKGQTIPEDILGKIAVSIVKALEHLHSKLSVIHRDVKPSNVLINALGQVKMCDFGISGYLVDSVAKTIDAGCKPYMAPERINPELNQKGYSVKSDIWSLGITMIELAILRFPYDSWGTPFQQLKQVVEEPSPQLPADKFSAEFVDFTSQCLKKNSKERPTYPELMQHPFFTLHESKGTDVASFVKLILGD

[2] = molecular target: T1, Dual specificity mitogen-activated protein kinase kinase 6 (Homo sapiens); details: at 10 µM
[3] = molecular target: T2, Dual specificity mitogen-activated protein kinase kinase 7 (Homo sapiens) (UniProt O14733); details: at 1 µM
T2 sequence (whole entry): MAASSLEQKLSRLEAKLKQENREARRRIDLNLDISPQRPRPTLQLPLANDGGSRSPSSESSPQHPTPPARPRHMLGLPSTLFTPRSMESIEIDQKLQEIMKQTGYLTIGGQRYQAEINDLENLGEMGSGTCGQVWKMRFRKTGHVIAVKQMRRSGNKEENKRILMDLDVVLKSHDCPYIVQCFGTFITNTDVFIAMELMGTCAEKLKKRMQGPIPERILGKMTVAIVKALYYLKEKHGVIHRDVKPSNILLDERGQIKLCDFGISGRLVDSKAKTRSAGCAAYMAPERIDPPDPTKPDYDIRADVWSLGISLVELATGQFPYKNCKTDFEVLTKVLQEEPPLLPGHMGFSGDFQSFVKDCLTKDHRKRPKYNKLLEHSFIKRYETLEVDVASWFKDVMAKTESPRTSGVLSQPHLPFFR

[4] = molecular target: T2, Dual specificity mitogen-activated protein kinase kinase 7 (Homo sapiens); details: at 10 µM
[5] = molecular target: Myosin light chain kinase, smooth muscle (Homo sapiens) (UniProt Q15746); details: at 1 µM
[6] = molecular target: Myosin light chain kinase, smooth muscle (Homo sapiens) (UniProt Q15746); details: at 10 µM
[7] = molecular target: Mitogen-activated protein kinase kinase kinase 9 (Homo sapiens) (UniProt P80192); details: at 1 µM
[8] = molecular target: Mitogen-activated protein kinase kinase kinase 9 (Homo sapiens) (UniProt P80192); details: at 10 µM
[9] = molecular target: Serine/threonine-protein kinase MRCK alpha (Homo sapiens) (UniProt Q5VT25); details: at 10 µM
[10] = molecular target: Serine/threonine-protein kinase MRCK beta (Homo sapiens) (UniProt Q9Y5S2); details: at 1 µM
[11] = molecular target: Serine/threonine-protein kinase MRCK beta (Homo sapiens) (UniProt Q9Y5S2); details: at 10 µM
[12] = molecular target: Ribosomal protein S6 kinase alpha-5 (Homo sapiens) (UniProt O75582); details: at 1 µM
[13] = molecular target: Ribosomal protein S6 kinase alpha-5 (Homo sapiens) (UniProt O75582); details: at 10 µM
[14] = molecular target: Ribosomal protein S6 kinase alpha-4 (Homo sapiens) (UniProt O75676); details: at 1 µM
[15] = molecular target: Ribosomal protein S6 kinase alpha-4 (Homo sapiens) (UniProt O75676); details: at 10 µM
[16] = molecular target: T3, Serine/threonine-protein kinase 4 (Homo sapiens) (UniProt Q13043); details: at 1 µM
T3 sequence (whole entry): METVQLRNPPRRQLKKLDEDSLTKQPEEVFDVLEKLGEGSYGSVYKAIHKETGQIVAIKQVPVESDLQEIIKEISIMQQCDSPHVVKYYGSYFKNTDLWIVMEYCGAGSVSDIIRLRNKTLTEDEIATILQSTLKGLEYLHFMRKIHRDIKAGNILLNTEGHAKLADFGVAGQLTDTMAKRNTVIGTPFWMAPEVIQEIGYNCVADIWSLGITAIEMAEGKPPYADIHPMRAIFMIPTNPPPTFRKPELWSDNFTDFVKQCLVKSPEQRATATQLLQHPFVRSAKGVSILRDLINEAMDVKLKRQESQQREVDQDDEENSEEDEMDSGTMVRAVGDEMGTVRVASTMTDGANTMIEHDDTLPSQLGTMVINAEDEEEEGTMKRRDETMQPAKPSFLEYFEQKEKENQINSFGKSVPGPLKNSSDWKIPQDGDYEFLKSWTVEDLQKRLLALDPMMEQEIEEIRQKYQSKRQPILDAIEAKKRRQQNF

[17] = molecular target: T3, Serine/threonine-protein kinase 4 (Homo sapiens); details: at 10 µM
[18] = molecular target: Serine/threonine-protein kinase MRCK alpha (Homo sapiens) (UniProt Q5VT25); details: at 1 µM
[19] = molecular target: SRSF protein kinase 3 (Homo sapiens) (UniProt Q9UPE1); details: at 1 µM
[20] = molecular target: SRSF protein kinase 3 (Homo sapiens) (UniProt Q9UPE1); details: at 10 µM

Sequence of Mitogen-activated protein kinase kinase kinase 9 (Homo sapiens) (P80192 whole entry, looked up): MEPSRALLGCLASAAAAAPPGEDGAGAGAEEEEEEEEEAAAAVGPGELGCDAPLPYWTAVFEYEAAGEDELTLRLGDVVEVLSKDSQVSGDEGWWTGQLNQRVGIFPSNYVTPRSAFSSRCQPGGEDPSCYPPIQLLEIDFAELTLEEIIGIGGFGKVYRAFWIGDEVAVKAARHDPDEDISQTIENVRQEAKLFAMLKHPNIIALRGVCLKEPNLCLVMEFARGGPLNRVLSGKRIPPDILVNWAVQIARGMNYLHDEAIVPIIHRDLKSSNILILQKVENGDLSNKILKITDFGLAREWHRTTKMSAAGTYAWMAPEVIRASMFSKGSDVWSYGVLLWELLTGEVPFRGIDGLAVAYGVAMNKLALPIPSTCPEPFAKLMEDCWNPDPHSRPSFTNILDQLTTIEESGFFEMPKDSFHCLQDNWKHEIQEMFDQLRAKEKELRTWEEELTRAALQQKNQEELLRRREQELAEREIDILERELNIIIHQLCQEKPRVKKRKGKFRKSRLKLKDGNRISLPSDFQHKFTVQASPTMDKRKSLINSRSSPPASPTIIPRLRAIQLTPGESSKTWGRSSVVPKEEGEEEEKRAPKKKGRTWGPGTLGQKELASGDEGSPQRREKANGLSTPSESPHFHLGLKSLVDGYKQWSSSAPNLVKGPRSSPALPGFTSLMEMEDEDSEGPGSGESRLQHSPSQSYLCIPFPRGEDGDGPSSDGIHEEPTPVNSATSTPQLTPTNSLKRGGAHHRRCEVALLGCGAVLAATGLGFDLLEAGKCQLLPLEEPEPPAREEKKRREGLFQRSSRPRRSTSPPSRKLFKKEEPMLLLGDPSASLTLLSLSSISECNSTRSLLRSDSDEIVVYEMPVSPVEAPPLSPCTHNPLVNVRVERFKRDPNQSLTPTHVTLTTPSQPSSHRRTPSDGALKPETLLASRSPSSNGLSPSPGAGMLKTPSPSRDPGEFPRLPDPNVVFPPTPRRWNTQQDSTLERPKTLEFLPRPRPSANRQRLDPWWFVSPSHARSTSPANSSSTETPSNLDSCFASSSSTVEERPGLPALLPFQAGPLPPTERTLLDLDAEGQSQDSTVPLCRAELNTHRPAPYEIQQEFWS
Sequence of Serine/threonine-protein kinase MRCK alpha (Homo sapiens) (Q5VT25 whole entry): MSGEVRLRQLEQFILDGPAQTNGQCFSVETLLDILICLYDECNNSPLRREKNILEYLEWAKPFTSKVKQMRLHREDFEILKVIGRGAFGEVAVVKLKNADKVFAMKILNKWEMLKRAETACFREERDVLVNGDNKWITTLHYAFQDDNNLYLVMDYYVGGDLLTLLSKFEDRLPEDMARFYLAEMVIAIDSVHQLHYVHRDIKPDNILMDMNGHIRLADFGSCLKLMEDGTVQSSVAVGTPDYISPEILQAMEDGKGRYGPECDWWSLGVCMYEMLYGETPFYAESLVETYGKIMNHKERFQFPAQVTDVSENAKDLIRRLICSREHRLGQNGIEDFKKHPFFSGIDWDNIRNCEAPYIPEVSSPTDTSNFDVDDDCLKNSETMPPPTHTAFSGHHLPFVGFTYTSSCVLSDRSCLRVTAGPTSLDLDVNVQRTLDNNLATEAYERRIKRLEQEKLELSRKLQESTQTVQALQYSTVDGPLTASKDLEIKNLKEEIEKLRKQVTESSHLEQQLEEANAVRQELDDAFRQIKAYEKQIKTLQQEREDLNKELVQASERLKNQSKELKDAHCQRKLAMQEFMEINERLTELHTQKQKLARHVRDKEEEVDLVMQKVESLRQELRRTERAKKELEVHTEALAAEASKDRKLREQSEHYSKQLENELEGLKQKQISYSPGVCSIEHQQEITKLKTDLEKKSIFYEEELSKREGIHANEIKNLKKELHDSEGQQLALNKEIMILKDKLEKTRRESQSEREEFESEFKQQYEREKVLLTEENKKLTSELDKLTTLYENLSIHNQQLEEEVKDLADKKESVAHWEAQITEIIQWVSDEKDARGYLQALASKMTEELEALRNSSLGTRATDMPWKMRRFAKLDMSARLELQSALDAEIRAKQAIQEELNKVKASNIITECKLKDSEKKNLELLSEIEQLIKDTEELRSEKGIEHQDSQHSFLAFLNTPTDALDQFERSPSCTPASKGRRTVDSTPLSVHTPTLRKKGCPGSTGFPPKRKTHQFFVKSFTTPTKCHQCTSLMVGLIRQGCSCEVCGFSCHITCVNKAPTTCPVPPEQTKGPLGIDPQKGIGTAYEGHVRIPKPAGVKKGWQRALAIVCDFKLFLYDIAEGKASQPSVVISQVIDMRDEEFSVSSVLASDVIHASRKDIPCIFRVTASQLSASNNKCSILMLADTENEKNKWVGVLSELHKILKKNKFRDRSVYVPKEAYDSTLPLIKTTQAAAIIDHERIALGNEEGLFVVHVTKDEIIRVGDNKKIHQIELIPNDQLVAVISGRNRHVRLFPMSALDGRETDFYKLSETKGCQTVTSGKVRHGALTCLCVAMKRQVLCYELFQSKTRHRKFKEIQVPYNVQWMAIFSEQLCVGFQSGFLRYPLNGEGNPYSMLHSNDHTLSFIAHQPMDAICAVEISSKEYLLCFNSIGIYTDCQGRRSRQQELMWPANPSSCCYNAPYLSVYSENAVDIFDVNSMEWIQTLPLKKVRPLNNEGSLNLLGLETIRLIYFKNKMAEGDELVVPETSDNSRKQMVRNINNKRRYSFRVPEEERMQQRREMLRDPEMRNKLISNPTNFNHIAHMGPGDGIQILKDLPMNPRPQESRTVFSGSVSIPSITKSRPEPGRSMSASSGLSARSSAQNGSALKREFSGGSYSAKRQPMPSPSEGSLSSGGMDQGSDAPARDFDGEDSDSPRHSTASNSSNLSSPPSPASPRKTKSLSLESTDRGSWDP
Sequence of Ribosomal protein S6 kinase alpha-5 (Homo sapiens) (O75582 whole entry, looked up): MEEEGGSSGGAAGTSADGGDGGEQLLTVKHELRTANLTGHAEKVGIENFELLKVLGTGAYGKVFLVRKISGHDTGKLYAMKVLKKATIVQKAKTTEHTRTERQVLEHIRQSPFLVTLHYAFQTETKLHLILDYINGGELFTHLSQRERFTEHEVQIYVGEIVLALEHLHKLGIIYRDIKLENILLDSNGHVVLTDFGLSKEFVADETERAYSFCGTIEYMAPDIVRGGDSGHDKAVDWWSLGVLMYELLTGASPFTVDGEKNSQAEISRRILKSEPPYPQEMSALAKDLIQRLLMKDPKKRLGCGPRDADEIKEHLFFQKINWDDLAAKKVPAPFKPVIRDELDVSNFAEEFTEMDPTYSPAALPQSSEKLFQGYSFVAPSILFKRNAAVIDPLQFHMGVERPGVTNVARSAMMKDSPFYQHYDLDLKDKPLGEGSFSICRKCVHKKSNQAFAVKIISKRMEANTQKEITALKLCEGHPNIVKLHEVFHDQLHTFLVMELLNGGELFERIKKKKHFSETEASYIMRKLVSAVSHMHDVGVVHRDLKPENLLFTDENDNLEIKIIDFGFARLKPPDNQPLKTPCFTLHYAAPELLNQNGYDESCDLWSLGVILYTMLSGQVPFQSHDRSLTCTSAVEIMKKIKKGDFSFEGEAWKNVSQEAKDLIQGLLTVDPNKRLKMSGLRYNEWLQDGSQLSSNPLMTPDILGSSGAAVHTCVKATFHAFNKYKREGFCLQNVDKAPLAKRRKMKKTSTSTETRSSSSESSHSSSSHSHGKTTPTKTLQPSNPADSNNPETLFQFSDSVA
Sequence of SRSF protein kinase 3 (Homo sapiens) (Q9UPE1 whole entry): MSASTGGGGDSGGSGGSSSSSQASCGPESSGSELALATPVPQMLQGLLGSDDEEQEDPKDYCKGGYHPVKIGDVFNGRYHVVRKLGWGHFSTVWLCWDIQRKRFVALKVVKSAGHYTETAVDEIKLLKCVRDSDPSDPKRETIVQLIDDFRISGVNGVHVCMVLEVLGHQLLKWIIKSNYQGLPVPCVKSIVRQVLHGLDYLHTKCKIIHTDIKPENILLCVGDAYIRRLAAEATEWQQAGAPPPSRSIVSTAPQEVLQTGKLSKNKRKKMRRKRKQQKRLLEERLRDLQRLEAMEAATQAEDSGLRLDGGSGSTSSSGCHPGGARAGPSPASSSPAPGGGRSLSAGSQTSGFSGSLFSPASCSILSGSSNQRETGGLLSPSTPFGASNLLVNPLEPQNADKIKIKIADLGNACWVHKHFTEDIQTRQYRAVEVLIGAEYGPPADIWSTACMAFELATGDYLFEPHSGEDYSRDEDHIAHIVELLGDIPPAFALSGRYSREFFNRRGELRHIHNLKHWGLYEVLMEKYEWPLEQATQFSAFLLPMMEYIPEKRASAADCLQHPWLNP
Sequence of Ribosomal protein S6 kinase alpha-4 (Homo sapiens) (O75676 whole entry, looked up): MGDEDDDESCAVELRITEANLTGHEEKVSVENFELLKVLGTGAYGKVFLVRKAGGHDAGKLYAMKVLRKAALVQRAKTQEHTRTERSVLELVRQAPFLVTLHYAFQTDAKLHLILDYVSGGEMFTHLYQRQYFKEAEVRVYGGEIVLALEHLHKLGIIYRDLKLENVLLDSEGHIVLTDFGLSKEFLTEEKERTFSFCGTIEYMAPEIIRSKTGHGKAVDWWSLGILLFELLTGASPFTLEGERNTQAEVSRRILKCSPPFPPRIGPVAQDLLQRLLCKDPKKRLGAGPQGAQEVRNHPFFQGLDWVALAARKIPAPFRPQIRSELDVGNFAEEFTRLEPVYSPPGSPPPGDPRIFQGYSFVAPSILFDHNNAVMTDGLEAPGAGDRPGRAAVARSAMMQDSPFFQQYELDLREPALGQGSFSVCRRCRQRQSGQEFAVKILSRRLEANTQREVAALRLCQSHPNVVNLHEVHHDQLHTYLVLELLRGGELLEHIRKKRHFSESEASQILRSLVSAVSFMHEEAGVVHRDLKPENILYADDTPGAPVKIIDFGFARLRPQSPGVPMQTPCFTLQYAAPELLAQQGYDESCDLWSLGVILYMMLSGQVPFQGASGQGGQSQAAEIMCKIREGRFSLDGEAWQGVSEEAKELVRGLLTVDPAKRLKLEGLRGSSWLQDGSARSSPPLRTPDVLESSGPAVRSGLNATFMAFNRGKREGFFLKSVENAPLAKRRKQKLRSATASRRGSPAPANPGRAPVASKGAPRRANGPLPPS

Structure (SMILES)	residual activity [1]	residual activity [2]	residual activity [3]	residual activity [4]	residual activity [5]	residual activity [6]	residual activity [7]	residual activity [8]	residual activity [9]	residual activity [10]	residual activity [11]	residual activity [12]	residual activity [13]	residual activity [14]	residual activity [15]	residual activity [16]	residual activity [17]	residual activity [18]	residual activity [19]	residual activity [20]
Cn1c2ccccc2c2c3c(c4c5ccccc5n(CCC#N)c4c21)CNC3=O	0%	1%	52%	34%	16%	11%	2%	2%	79%	74%	64%	3%	2%	2%	5%	1%	2%			
CC(C)[C@H](CO)Nc1nc(Nc2cc(N)cc(Cl)c2)c2ncn(C(C)C)c2n1	93%	78%	95%		82%	29%				100%	90%	118%	76%		51%	82%	47%	122%	40%	12%
CC(C)(C)n1nc(Cc2cccc3ccccc23)c2c(N)ncnc21	57%	38%	98%	94%	73%	87%	68%	18%	119%	99%	86%	120%	93%	95%		90%	58%	95%	116%	80%
O=C1NC(=O)C(c2cn(CCCO)c3ncccc23)=C1c1cnccn1	85%	77%	100%	99%	84%	78%	75%	55%								77%	60%			
COc1cc2c(cc1OC)-c1n[nH]c(Nc3cccc(F)c3)c1C2			109%	131%	73%	60%			129%		100%					83%	73%	116%	114%	66%
Nc1ncnc2[nH]nc(Nc3ccc(F)cc3)c12		74%			100%	78%	60%	12%	106%	95%	106%	117%	97%	92%	74%	72%		117%	98%	76%
COc1ccc(-c2cnc3c(-c4ccsc4)cnn3c2)cc1	73%		74%	86%					99%				94%	95%	95%					
O=S(=O)(c1cccc2cnccc12)N1CCCNCC1		81%	85%					84%					41%	58%	21%					
O=C1C(Cl)=C(N2C(=O)CCC2=O)C(=O)c2ccccc21			67%	78%		75%	96%	91%	94%	100%	97%	101%	123%	96%	91%	76%			98%	98%
COc1ccc(Cl)cc1NC(=O)Nc1cc(C)nc2ccccc12			87%	99%	83%	71%	91%	100%		87%	76%				95%	93%	79%			
CCCCc1c(-c2ccc(O)cc2)[nH]c2nccnc12	87%	73%			100%	83%	16%	15%						90%	85%	61%	42%			
O=C(Nc1ccc(Cl)cc1)c1ccccc1NCc1ccncc1							99%								101%					
Nc1nccc(-c2c(-c3ccc(F)cc3)ncn2C2CCNCC2)n1	80%	3%				82%		48%												
COc1ccc(CNC(=O)Nc2ncc([N+](=O)[O-])s2)cc1						76%			104%			114%	129%			108%	105%	118%		
Nc1nc(Nc2ccc(S(N)(=O)=O)cc2)nn1C(=O)c1c(F)cccc1F			104%		78%	22%	16%	1%								25%	2%		75%	33%
Cc1cc(C)c(/C=C2\C(=O)Nc3ccccc32)[nH]1	60%	76%			32%	39%				99%				61%	39%	51%	20%		99%	
CN([C@@H](Cc1ccc(OS(=O)(=O)c2cccc3cnccc23)cc1)C(=O)N1CCN(c2ccccc2)CC1)S(=O)(=O)c1cccc2cnccc12		124%			100%	72%													100%	
Oc1cccc(-c2nc(N3CCOCC3)c3oc4ncccc4c3n2)c1	91%				71%	72%	90%	99%	91%	91%	85%	130%	90%			97%	97%	97%		92%
Cn1sc(=O)n(Cc2ccccc2)c1=O					90%	91%	92%	88%	92%	73%	81%			96%	85%			98%		
